PubChem BioAssay (NCI)
This is part of a sample that, as a whole, favours compounds with a hit. Of some 79,000 tested, about 15% had one in any assay. The source made the active and inactive calls. No stated cut-off is given here; in the data, active means growth inhibition above about 70%; inactive means the rest.

Assays:
[1] = NCI Yeast Anticancer Drug Screen. Data for the wt1 strain (AID 149);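 further: 0% = growth of vehicle-treated wt1 cultures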; details: S. cerevisiae wt1 strain (SPY 50644) growth inhibition, active compounds read high
Method in brief: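 wt1 yeast, compound-treated; % growth inhibition vs vehicle control.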

[2] = NCI Yeast Anticancer Drug Screen. Data for the rad50EPP+ strain (AID 151);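 further: 0% = growth of vehicle-treated control cultures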; details: S. cerevisiae rad50 mutant strain, active compounds read high
Method in brief: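 Growth inhibition read against vehicle controls in rad50EPP+ yeast, a strain altered in DNA damage repair, after compound exposure.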

[3] = NCI Yeast Anticancer Drug Screen. Data for the mgt1 strain (AID 153); details: S. cerevisiae mgt1 mutant growth inhibition, active compounds read high
Method in brief: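 mgt1 yeast grown with test compound; read-out is growth inhibition versus vehicle-treated cultures.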

[4] = NCI Yeast Anticancer Drug Screen. Data for the rad50 strain (AID 155);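 further: 0% = growth of vehicle-only cultures of the same strain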; details: S. cerevisiae rad50 strain growth inhibition, active compounds read high
Method in brief: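 Genetically altered yeast (DNA repair pathway); compound treatment; growth inhibition vs vehicle ctrl.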

[5] = NCI Yeast Anticancer Drug Screen. Data for the mec2-1 strain (AID 157); details: S. cerevisiae mec2-1 strain, active compounds read high
Method in brief: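 Yeast mec2-1 mutant treated with compound. Readout: growth inhibition vs vehicle controls.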

[6] = NCI Yeast Anticancer Drug Screen. Data for the rad14 strain (AID 159);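 further: 0% = growth of vehicle-treated control cultures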; details: S. cerevisiae rad14 strain growth inhibition, active compounds read high
Method in brief: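 Test compounds were applied to a repair-deficient yeast strain. Its growth was then compared with that of cultures given vehicle alone, and inhibition was expressed relative to those controls.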

[7] = NCI Yeast Anticancer Drug Screen. Data for the sgs1 mgt1 strain (AID 161);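 further: 0% = growth of cultures given vehicle only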; details: S. cerevisiae sgs1 mgt1 strain, active compounds read high
Method in brief: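 Test agents were incubated with a DNA-repair-mutant yeast strain. Growth was then read and compared against vehicle-treated controls.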

[8] = NCI Yeast Anticancer Drug Screen. Data for the CLN2oe strain (AID 163);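 further: 0% = growth of vehicle-only control cultures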; details: S. cerevisiae CLN2oe strain, active compounds read high
Method in brief: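 Read-out: yeast growth inhibition, expressed relative to vehicle-only controls. The strain bears an engineered cell-cycle alteration.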

[9] = NCI Yeast Anticancer Drug Screen. Data for the cln2 rad14 strain (AID 165);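 further: 0% = growth equal to vehicle treated cultures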; details: S. cerevisiae cln2 rad14 strain, active compounds read high
Method in brief: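 cln2 rad14 yeast strain; compound exposure; growth inhibition read vs vehicle controls.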

[10] = NCI Yeast Anticancer Drug Screen. Data for the bub3 strain (AID 167); details: S. cerevisiae bub3 mutant strain, active compounds read high
Method in brief: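 Yeast carrying a defined mutation is treated with each compound, and growth is compared with that of vehicle-exposed cells to give inhibition.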

[11] = NCI Yeast Anticancer Drug Screen. Data for the wt2 strain (AID 169);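 further: 0% = growth of vehicle-treated yeast cultures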; details: S. cerevisiae wt2 strain growth inhibition, active compounds read high
Method in brief: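 Read-out: growth inhibition versus vehicle-treated control cultures after compound exposure of the yeast strain.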

[12] = NCI Yeast Anticancer Drug Screen. Data for the mlh1 strain (AID 171);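 further: 0% = growth of vehicle-treated control cultures of the same strain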; details: S. cerevisiae mlh1 strain growth inhibition, active compounds read high
Method in brief: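 Read-out: growth inhibition versus vehicle controls. Strain: engineered yeast with a defined DNA repair or cell cycle defect, compound-treated.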

[13] = NCI Yeast Anticancer Drug Screen. Data for the sgs1 strain (AID 173);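 further: 0% = growth of vehicle-only control cultures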; details: S. cerevisiae sgs1 mutant, active compounds read high
Method in brief: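 Read-out: yeast growth inhibition relative to vehicle controls, following compound exposure of a strain with a defined DNA repair/cell cycle alteration.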

[14] = NCI Yeast Anticancer Drug Screen. Data for the mlh1 rad18 strain (AID 175); details: S. cerevisiae mlh1 rad18 strain growth inhibition, active compounds read high
Method in brief: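 Yeast w/ defined DNA-repair lesions; compound exposure; growth vs vehicle controls → % inhibition.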

[15] = NCI Yeast Anticancer Drug Screen. Data for the rad18 strain (AID 177); details: S. cerevisiae rad18 mutant growth inhibition, active compounds read high
Method in brief: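 Readout: growth inhibition vs vehicle controls. Cells: genetically altered yeast strain, DNA repair defect.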

[16] = at 5.0 µM (retest, dose inferred, filed as 0.5)
[17] = at 50.0 µM (retest, dose inferred, filed as 5.0)

Measured: growth inhibition

CC(=O)OCC(=O)C1(O)CCC2C3CCC4CCCCC4(C)C3CCC21C (stereo unspecified)
inactive: [1]; at 1.2 µM -20% | [1]; at 3.7 µM -14% | [1]; at 11.0 µM 7% | [1]; at 33.0 µM 50% | [2]; at 1.2 µM -9% | [2]; at 3.7 µM -16% | [2]; at 11.0 µM -40% | [2]; at 33.0 µM -22% | [2]; at 100.0 µM -25% | [3]; at 1.2 µM 3% | [3]; at 3.7 µM 3% | [3]; at 11.0 µM 34% | [3]; at 33.0 µM 57% | [4]; at 1.2 µM 13% | [4]; at 3.7 µM -25% | [4]; [16] 59% | [4]; at 11.0 µM 13% | [4]; at 33.0 µM 53% | [5]; at 1.2 µM -3% | [5]; at 3.7 µM -10% | [5]; [16] 64% | [5]; at 11.0 µM 14% | [5]; at 33.0 µM 41% | [5]; at 50.0 µM 61.5% | [6]; at 1.2 µM -31% | [6]; at 3.7 µM -17% | [6]; at 11.0 µM 8% | [6]; at 33.0 µM 60% | [7]; [16] -11% | [7]; [17] 60% | [8]; at 1.2 µM 10% | [8]; at 3.7 µM 23% | [8]; at 11.0 µM 34% | [8]; at 33.0 µM 60% | [9]; [16] 35% | [10]; at 1.2 µM -24% | [10]; at 3.7 µM -13% | [10]; [16] 56% | [10]; at 11.0 µM 26% | [10]; at 33.0 µM 46% | [11]; at 1.2 µM -50% | [11]; at 3.7 µM -54% | [11]; at 11.0 µM -17% | [11]; at 33.0 µM 27% | [12]; at 1.2 µM -2% | [12]; at 3.7 µM -8% | [12]; at 11.0 µM 7% | [12]; at 33.0 µM 37% | [13]; at 1.2 µM -16% | [13]; at 3.7 µM -16% | [13]; at 11.0 µM 14% | [13]; at 33.0 µM 38% | [14]; [16] 47% | [15]; at 1.2 µM 10% | [15]; at 3.7 µM 24% | [15]; at 11.0 µM 32% | [15]; at 33.0 µM 67%
active: [1]; at 100.0 µM 77% | [3]; at 100.0 µM 88% | [4]; [17] 78% | [4]; at 50.0 µM 83.2% | [4]; at 100.0 µM 87% | [5]; [17] 84% | [5]; at 100.0 µM 81% | [6]; at 100.0 µM 86% | [7]; at 50.0 µM 70.5% | [8]; at 100.0 µM 82% | [9]; [17] 75% | [9]; at 50.0 µM 76% | [10]; [17] 74% | [10]; at 50.0 µM 76% | [10]; at 100.0 µM 82% | [11]; at 100.0 µM 74% | [12]; at 100.0 µM 79% | [13]; at 100.0 µM 79% | [14]; [17] 80% | [14]; at 50.0 µM 70.8% | [15]; at 100.0 µM 92%

CN=C(N)N/N=C/c1ccc2c(c1)Cc1ccccc1-2
inactive: [1]; at 1.2 µM 0% | [1]; at 3.7 µM 17% | [1]; at 11.0 µM 4% | [1]; at 33.0 µM 8% | [1]; at 100.0 µM 44% | [2]; at 1.2 µM -6% | [2]; at 3.7 µM 12% | [2]; at 11.0 µM 23% | [2]; at 33.0 µM 32% | [4]; at 1.2 µM -7% | [4]; at 3.7 µM -9% | [4]; [16] 10% | [4]; at 11.0 µM -12% | [4]; at 33.0 µM -2% | [4]; [17] 64% | [5]; at 1.2 µM 9% | [5]; at 3.7 µM -4% | [5]; [16] 6% | [5]; at 11.0 µM -5% | [5]; at 33.0 µM -13% | [5]; at 50.0 µM 23.1% | [5]; at 100.0 µM 60% | [7]; [16] 24% | [7]; at 50.0 µM 30.2% | [8]; at 1.2 µM -90% | [8]; at 3.7 µM -34% | [8]; at 11.0 µM -16% | [8]; at 33.0 µM -5% | [9]; [16] -5% | [9]; [17] 27% | [9]; at 50.0 µM 19.8% | [10]; at 1.2 µM -15% | [10]; at 3.7 µM -4% | [10]; [16] 30% | [10]; at 11.0 µM -8% | [10]; at 33.0 µM 3% | [10]; at 50.0 µM 22.4% | [11]; at 1.2 µM -44% | [11]; at 3.7 µM -17% | [11]; at 11.0 µM -15% | [11]; at 33.0 µM 34% | [12]; at 1.2 µM -24% | [12]; at 3.7 µM -18% | [12]; at 11.0 µM -17% | [12]; at 33.0 µM -10% | [13]; at 1.2 µM 12% | [13]; at 3.7 µM 35% | [13]; at 11.0 µM 50% | [13]; at 33.0 µM 58% | [14]; [16] 42% | [15]; at 1.2 µM -5% | [15]; at 3.7 µM -15% | [15]; at 11.0 µM -12% | [15]; at 33.0 µM 1%
active: [2]; at 100.0 µM 97% | [4]; at 50.0 µM 72.8% | [4]; at 100.0 µM 92% | [5]; [17] 92% | [7]; [17] 83% | [8]; at 100.0 µM 80% | [10]; [17] 100% | [10]; at 100.0 µM 73% | [11]; at 100.0 µM 98% | [12]; at 100.0 µM 91% | [13]; at 100.0 µM 93% | [14]; [17] 85% | [14]; at 50.0 µM 81.2% | [15]; at 100.0 µM 90%

CCC(=O)c1cccc2ccccc12
inactive: [1]; at 1.2 µM 0% | [1]; at 3.7 µM 1% | [1]; at 11.0 µM 3% | [1]; at 33.0 µM 0% | [1]; at 100.0 µM -4% | [2]; at 1.2 µM 6% | [2]; at 3.7 µM 11% | [2]; at 11.0 µM 27% | [2]; at 33.0 µM 48% | [3]; at 1.2 µM 1% | [3]; at 3.7 µM -1% | [3]; at 11.0 µM 0% | [3]; at 33.0 µM 15% | [3]; at 100.0 µM 3% | [4]; at 1.2 µM 0% | [4]; at 3.7 µM -1% | [4]; [16] -14% | [4]; at 11.0 µM 1% | [4]; at 33.0 µM 0% | [4]; [17] 2% | [4]; at 50.0 µM 14.7% | [4]; at 100.0 µM -3% | [5]; at 1.2 µM -2% | [5]; at 3.7 µM 0% | [5]; [16] 5% | [5]; at 11.0 µM -2% | [5]; at 33.0 µM -1% | [5]; [17] 4% | [5]; at 50.0 µM 19.2%
active: [2]; at 100.0 µM 86%
